Source: PubChem BioAssay (NCI)
This is part of a sample that, as a whole, favours compounds with a hit. Of some 79,000 tested, about 15% had one in any assay. Unmarked numbers belong to inactive results. Activity calls are given as the source filed them. No stated cut-off is given here; in the data, active means growth inhibition above about 70%; inactive means the rest. Where a SMILES comes first, the peptide text is derived from it. The star is where a group is joined. Cbz = O=C(OCc1ccccc1)*; Bn = c1ccc(C*)cc1

What was measured:
[1] = NCI Yeast Anticancer Drug Screen. Data for the rad50 strain (AID 155);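 further: 0% = growth of vehicle-only cultures of the same strain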; conditions: S. cerevisiae rad50 strain growth inhibition; at 50.0 µM; stronger effect = higher value
Procedure, shortened: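 Readout: growth inhibition relative to vehicle-treated cultures. Compound exposure was carried out in a genetically defined yeast strain deficient in DNA damage repair.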

[2] = NCI Yeast Anticancer Drug Screen. Data for the mec2-1 strain (AID 157); conditions: S. cerevisiae mec2-1 strain, at 50.0 µM, stronger effect = higher value
Procedure, shortened: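 Readout is yeast growth inhibition, normalised to vehicle-treated controls, in the mec2-1 strain exposed to compound.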

[3] = NCI Yeast Anticancer Drug Screen. Data for the sgs1 mgt1 strain (AID 161);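 further: 0% = growth of cultures given vehicle only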; conditions: S. cerevisiae sgs1 mgt1 strain, at 50.0 µM, stronger effect = higher value
Procedure, shortened: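 Growth of a repair-deficient yeast mutant was monitored after compound treatment and expressed as inhibition relative to vehicle-treated cultures.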

[4] = NCI Yeast Anticancer Drug Screen. Data for the cln2 rad14 strain (AID 165);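 further: 0% = growth equal to vehicle treated cultures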; conditions: S. cerevisiae cln2 rad14 strain, at 50.0 µM, stronger effect = higher value
Procedure, shortened: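 Relative to vehicle controls, growth inhibition of compound-treated cln2 rad14 yeast was recorded.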

[5] = NCI Yeast Anticancer Drug Screen. Data for the bub3 strain (AID 167); conditions: S. cerevisiae bub3 mutant strain, at 50.0 µM, stronger effect = higher value
Procedure, shortened: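 Readout: yeast growth inhibition, expressed relative to vehicle-only wells. The test organism is a mutant strain from a panel with lesions in DNA repair or checkpoint genes.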

[6] = NCI Yeast Anticancer Drug Screen. Data for the mlh1 rad18 strain (AID 175); conditions: S. cerevisiae mlh1 rad18 strain growth inhibition; at 50.0 µM; stronger effect = higher value
Procedure, shortened: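 Test agents were incubated with a yeast strain of defined genotype (DNA damage repair defect). Inhibition of growth was derived by comparison with vehicle-exposed cultures.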

Row | Structure (SMILES) | growth inhibition [1] | growth inhibition [2] | growth inhibition [3] | growth inhibition [4] [%] | growth inhibition [5] | growth inhibition [6]
1 | FC(F)(F)c1cc(NC(=S)SCc2ccc(Cl)cc2)ccc1Cl | 22.8% | 8.7% | 16.2% | 14.6 | 13.6% | 11.2%
2 | Cc1ccc(N=Nc2c(C)nn(C(=S)S)c2C)cc1 | 71.9% (active) | 39.4% | 90% (active) | 35.8 | 83.3% (active) | 96.2% (active)
3 | COC1CCC(C2=NC3CCCCC3SC2)CC1 (configuration not stated) | 13.6% | 18.8% | 21.5% | -10.6 | 54.8% | 31.7%
4 | CCn1c2ccccc2n2c(=O)c3c(c(C#N)c12)CCCC3 | 4.6% | 13.2% | -30.1% | -8.6 | -33.9% | -18.5%
5 | O=C(Nc1ccccc1)c1cc(S(=O)(=O)n2cc[nH]c2=O)c(S)cc1Cl | 9.5% | 3.6% | 5.1% | -5.1 | 2.65% | 13.2%
6 | COc1ccc(C(=O)c2ccccc2)c(OC(=O)Nc2ccc(Cl)cc2)c1 | 14.8% | -3.4% | 14.9% | 3.8 | 12.6% | 16.6%
7 | O=C1C(=Nc2ccc(Cl)nc2)CC(c2ccccc2)N1c1ccc(Cl)nc1 (configuration not stated) | 7.9% | 9.25% | 16.1% | 22.4 | 3% | -4%
8 | CCCCNc1c(C(=O)N2CCCCC2)cnc2c1cnn2CC | -3.15% | 1.8% | 26.2% | -13.9 | 46.8% | 1.05%
9 | CCC(C)N=Cc1ccccc1O.CCC(C)N=Cc1ccccc1O.[Cu] (configuration not stated) | 33.7% | -10.3% | 28.4% | -44.7 | 2.1% | 11.2%
10 | COc1cc(C2CC(C)=C(C)CC2C(=O)O)cc(OC)c1OC (configuration not stated) | 1.55% | 22.4% | 7.25% | 30.1 | 10.4% | 19.8%
11 | CCOC(=O)CCC(NC(=O)c1ccc(NC)c([N+](=O)[O-])c1)C(=O)OCC (configuration not stated) | 58.9% | -1.9% | 11.4% | 18.8 | 4% | 0.8%
12 | C=CCN1C(=O)C/C(=C2/CCC(=O)N2CC=C)C1=O | -11.1% | -27.4% | -16% | 3.6 | 1.8% | -9.8%
13 | C#CCN1CCCC1 | -9.4% | -4.35% | -11% | 22.1 | 27.7% | 10.2%
14 | C/C(=N\N(C)C)c1sc(-n2nc(-c3ccccc3)cc2-c2ccccc2)nc1C | 10.7% | -10.2% | 17.6% | -8 | 11% | 8.75%
15 | c1ccc(-c2csnn2)cc1 | -8.6% | -12.2% | -4.05% | -17.8 | -13.4% | -11.8%
16 | CCC(CC)C1OCC(O)CO1 (configuration not stated) (tested in a mixture with another compound) | 20.4% | 2.7% | 10% | 6.85 | 22.1% | 17.4%
17 | O=c1c[n+]([O-])c2ccccc2n1O | 10.8% | -3.75% | 3.75% | -27.1 | -5.7% | 11.8%
18 | CCCS(=O)(=O)N1CCC(C)CC1 | 5.7% | -21.1% | 5.85% | -8.65 | -8.55% | 1.6%
19 | c1ccc(CCN(CCc2ccccn2)CCc2ccccn2)nc1 | -5.85% | -13.6% | 0.35% | 0.3 | 3% | 18%
20 | Cc1ccc(S(=O)(=O)C(=S)SCc2ccccc2)cc1 | 38.5% | 37.8% | 59% | 19.6 | 35.4% | 33%
21 | COC12OCCN(C)C1=CC(=O)C1=NNC(C)C12 (configuration not stated) | -37% | -1.6% | -8% | -27 | -11.8% | -36.5%

Row | Structure (SMILES) | growth inhibition [1] | growth inhibition [2] | growth inhibition [3] | growth inhibition [4] [%] | growth inhibition [5] | growth inhibition [6]
22 | CCCCCC(C)(O)CCCCC | 0.15% | 1.75% | 1.7% | 11.7 | 18.3% | 12%
23 | CCOC(=O)CCCCCCCCCCCCCCCCC(=O)OCC | 30.9% | -31.9% | -14.2% | 19.5 | 7.75% | 8.9%
24 | Cn1nc(-c2ccccc2)c(C(=O)/C=C/c2ccc(Cl)cc2)c(N2CCCCC2)c1=O | -30.9% | -21.9% | -36.2% | 1.75 | -22.9% | -22.2%
25 | CCc1ccc(NC(=O)c2ccc(C(=O)Nc3ccc(CC)cc3)cc2)cc1 | 3.2% | 6.6% | 8.4% | 14.1 | 13.4% | 5.1%
26 | CC(=O)OC1CCC23COC(CC(C)C2C)C3(Cl)C1 (configuration not stated) | -0.7% | -4.65% | -3.25% | -8.1 | -11.2% | 5.05%
27 | CCOC(=O)c1c(C)c2c(n1C)CC/C(=C/NCCc1ccccc1)C2=O | 93% (active) | 79% (active) | 86.4% (active) | 29.8 | 90.5% (active) | 93.3% (active)
28 | Nc1ccccc1C(=O)N/N=C/c1cccnc1 | 11.1% | -21.3% | 17.7% | 9.45 | 13.2% | -16.6%
29 | c1ccc(C2=C(c3ccccc3)CSSC2)cc1 | 46.4% | 34.6% | 79.8% (active) | 46.6 | 41.7% | 93.5% (active)
30 | CS(=O)(=O)CC1=Nc2nnc(CCCCCCCc3nnc4n3C(=O)C(CS(C)(=O)=O)=N4)n2C1=O | -17% | 5.1% | 5.55% | -12.1 | -5.15% | -7.95%
31 | CC(=O)c1nc2ccccc2n1CC(=O)c1ccc(Cl)cc1 | -9.25% | 11.3% | 18.9% | 12.6 | 43.7% | -3.55%
32 | CC1=Nc2ccccc2N2C1=CC1=C(C(=O)c3cc4ccccc4cc3C1=O)C2C (configuration not stated) | 16.4% | 6.65% | 5.75% | 24.2 | -5.2% | 24.4%
33 | CC(=O)c1ccc(O)c(C=O)c1O | 11.7% | 9.3% | 27.1% | 2.65 | -2.9% | 31.9%
34 | OC(COc1ccc(Cl)cc1Cl)CN1CCCC1 (configuration not stated) | 10.1% | 11.8% | 17.7% | 5.05 | -23.4% | 18.1%
35 | O=C(COc1ccccc1Cl)N1N=C(c2ccc(Cl)cc2)CC1(O)c1ccccc1 (configuration not stated) | -17.9% | -7.2% | -43.2% | -0.85 | -25.8% | -16.9%
36 | O=C(NC1CCCCC1)C1C2CC3OC(=O)C1C3C2 (configuration not stated) | -10.8% | -19.2% | 37.1% | -27.6 | 20.5% | -10.1%
37 | CC1C2CC(C(C3C(=O)C4CC3C(C)(C)C4C)C2=O)C1(C)C (configuration not stated) | -13.1% | -26.1% | -43.2% | -1 | -27.4% | -32.1%
38 | COc1ccc(-c2nc3c(nc2-c2ccc(OC)cc2)C(N)=NS(=O)(=O)N3)cc1 | -18.9% | -7.95% | -19.9% | 2.2 | -17.6% | -10.1%
39 | O=C1Cc2c([nH]c3ccc(Cl)cc23)-c2ccccc2N1 | 5.55% | 2.1% | -50.9% | 13.8 | -7.9% | 17.1%
40 | CC(C)C(NC(=O)C(CSCc1ccccc1)NC(=O)OCc1ccccc1)C(=O)O (configuration not stated) (Cbz-Cys(Bn)-Val-OH; configuration not given here) | 24.1% | -2.4% | 13.4% | 28.1 | -2.1% | 21.1%
41 | CC(=O)Nc1ccc(/C=C2\SC(=S)N(/C=C3/C(=O)N(c4ccccc4)N=C3C)C2=O)cc1 | 12.6% | -3% | 4% | 7 | -2.85% | 7%
42 | CN(C)Cc1cc(N=Nc2ccccc2)ccc1O | -23.4% | -12.2% | -12.4% | 9.4 | 4.9% | -19.4%
